Results from PubChem BioAssay (Tox21).
Inconclusive results are not listed. Calls of active or inactive are those of the source. Unless noted, the call rests on the fitted dose curve; in most records, active means well fitted curve in the direction sought with a large enough effect in the repeat runs; inconclusive means weak or mixed curves; inactive means no such curve, though single readings can be large; an effect the other way counts as inactive or inconclusive.

What was measured:
[1] = qHTS assay to identify small molecule HDAC inhibitors (AID 1259364); further: top concentration of the series differs between compounds; nearly all actives have a fitted effect of over 45% in size
In short: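 Luminescence read after 30 min room-temperature HDAC-Glo incubation measures cellular class I/II HDAC activity. Compounds were applied for 2 hr at 37 C to HCT-116 wild-type cells seeded the day before.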

[2] = qHTS assay to identify small molecule HDAC inhibitors - cell viability counter screen (AID 1259365); further: series mostly up to about 92 µM; nearly all actives have a fitted effect of over 50% in size
In short: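 Wild-type HCT-116 cells, 1,500/well, cultured overnight, then compound-treated 2 h at 37 C. Viability measured as ATP luminescence with CellTiter-Glo after 30 min at room temperature.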

[3] = qHTS assay to identify small molecule agonists of the sonic hedgehog signaling (Shh) pathway - cell viability counter screen (AID 1259366); further: nearly all actives have a fitted effect of over 50% in size
In short: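 NIH/3T3-derived Gli1-Luc reporter cells, 2,000 per well, received compound after 4 h and were treated about 23 h at 37C. Viability measured in the same wells by CellTiter-Fluor fluorescence after 1 h.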

[4] = qHTS assay to identify small molecule antagonists of the sonic hedgehog signaling (Shh) pathway - cell viability counter screen (AID 1259367); further: nearly all actives have a fitted effect of over 55% in size
In short: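 Cytotoxicity was assessed in parallel with Shh reporter activity by measuring live-cell protease fluorescence (CellTiter-Fluor) in NIH/3T3 cells stably carrying Gli1-Luc, treated with compound under conditioned medium stimulation for 23 hr plus 1 hr reagent incubation.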

[5] = qHTS assay to identify small molecule agonists of the sonic hedgehog signaling (Shh) pathway (AID 1259368; calls by dose curve;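 further: NIH/3T3-derived 3T3Gli1-Luc cells carrying a stable Gli1-driven firefly luciferase reporter; series mostly up to about 92 µM; nearly all actives have a fitted effect of over 15% in size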)
In short: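 Luminescence was read after 30 min at room temperature with luciferase reagent. Before that, 3T3Gli1-Luc cells (NIH/3T3 clone, stable Gli1-Luc reporter; 2,000/well) were exposed to compounds for 24 hr at 37C, 5% CO2, compounds being added 4 hr post-plating.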

[6] = qHTS assay to identify small molecule antagonists of the sonic hedgehog signaling (Shh) pathway (AID 1259369; calls by dose curve; further: nearly all actives have a fitted effect of over 45% in size)
In short: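 Antagonist mode: compound added to 3T3 Gli1-Luc cells followed by conditioned-medium stimulation, 24 h at 37 C, 5% CO2. Inhibition taken as loss of Gli1-driven luciferase luminescence.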

[7] = target: Estrogen receptor beta (Homo sapiens) (UniProt Q92731); test: qHTS assay to identify small molecule agonists of the estrogen receptor beta (ER-beta) signaling pathway (AID 1259377; active means well fitted activation curve with a large enough effect in the signal ratio in the repeat runs, not every such curve was filed as active; the % refers to the signal ratio)
Estrogen receptor beta (Homo sapiens), sequence (Q92731 whole entry, looked up): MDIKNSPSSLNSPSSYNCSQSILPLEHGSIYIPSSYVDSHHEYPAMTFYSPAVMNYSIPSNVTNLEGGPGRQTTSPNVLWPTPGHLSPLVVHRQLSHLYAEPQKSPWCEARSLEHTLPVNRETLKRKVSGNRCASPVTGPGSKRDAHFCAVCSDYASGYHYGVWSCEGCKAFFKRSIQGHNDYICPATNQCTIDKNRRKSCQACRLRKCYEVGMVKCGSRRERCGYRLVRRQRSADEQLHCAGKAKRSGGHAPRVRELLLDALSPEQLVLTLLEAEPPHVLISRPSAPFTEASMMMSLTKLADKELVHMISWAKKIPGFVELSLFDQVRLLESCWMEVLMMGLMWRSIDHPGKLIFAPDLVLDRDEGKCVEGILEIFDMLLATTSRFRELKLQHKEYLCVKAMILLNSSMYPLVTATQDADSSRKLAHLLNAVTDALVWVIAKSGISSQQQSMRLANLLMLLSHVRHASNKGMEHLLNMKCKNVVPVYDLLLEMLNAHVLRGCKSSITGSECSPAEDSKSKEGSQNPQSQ
In short: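 ER-beta-UAS-bla HEK293T cells in medium with 2% charcoal-stripped FBS were exposed to compounds for 16 h at 37C. Beta-lactamase reporter activity was read as fluorescence after 2 h with LiveBLAzer B/G FRET substrate at room temperature.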

[8] = target: Estrogen receptor beta (Homo sapiens) (UniProt Q92731); test: qHTS assay to identify small molecule antagonists of the estrogen receptor beta (ER-beta) signaling pathway (AID 1259378; active means well fitted inhibition curve with a large enough effect in the signal ratio in the repeat runs, not every such curve was filed as active; the % refers to the signal ratio)
In short: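 ER-beta-UAS-bla HEK293T (GripTite) cells in 2% charcoal-stripped FBS medium were preincubated 6 hr at 37C, dosed with compound, then stimulated with 1 nM E2 (final) for 16 hr; beta-lactamase reporter read by B/G FRET fluorescence after 2 hr substrate loading.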

[9] = qHTS assay to identify small molecule agonists of the androgen receptor (AR) signaling pathway in the presence of an antagonist - cell viability counter screen (AID 1259379);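 further: MDA-kb2 human breast cancer cells carrying an MMTV luciferase reporter; series mostly up to about 92 µM; nearly all actives have a fitted effect of over 25% in size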
In short: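 Cytotoxicity counter-screen run in the same wells as the nilutamide-challenged (3.0 µM final) AR agonist assay in MDA-kb2 cells. Compounds tested at 15 concentrations for 16 h, 37 °C without CO2; CellTiter-Fluor fluorescence read.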

[10] = qHTS assay to identify small molecule agonists of the estrogen receptor beta (ER-beta) signaling pathway - cell viability counter screen (AID 1259380); further: nearly all actives have a fitted effect of over 30% in size
In short: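 Cell viability counter screen: CellTiter-Glo luminescence (30 min, room temperature) measured in the same wells as the beta-lactamase readout, after 16 hr compound exposure at 37C of ER-beta-bla HEK293T cells in 2% charcoal-stripped FBS medium.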

[11] = target: Estrogen receptor (Homo sapiens) (UniProt P03372); test: qHTS assay to identify small molecule agonists of the estrogen receptor alpha (ER-alpha) signaling pathway in the presence of an antagonist (AID 1259383; calls by dose curve; further: top concentration of the series differs between compounds; nearly all actives have a fitted effect of over 15% in size)
Estrogen receptor (Homo sapiens), sequence (P03372 whole entry, looked up): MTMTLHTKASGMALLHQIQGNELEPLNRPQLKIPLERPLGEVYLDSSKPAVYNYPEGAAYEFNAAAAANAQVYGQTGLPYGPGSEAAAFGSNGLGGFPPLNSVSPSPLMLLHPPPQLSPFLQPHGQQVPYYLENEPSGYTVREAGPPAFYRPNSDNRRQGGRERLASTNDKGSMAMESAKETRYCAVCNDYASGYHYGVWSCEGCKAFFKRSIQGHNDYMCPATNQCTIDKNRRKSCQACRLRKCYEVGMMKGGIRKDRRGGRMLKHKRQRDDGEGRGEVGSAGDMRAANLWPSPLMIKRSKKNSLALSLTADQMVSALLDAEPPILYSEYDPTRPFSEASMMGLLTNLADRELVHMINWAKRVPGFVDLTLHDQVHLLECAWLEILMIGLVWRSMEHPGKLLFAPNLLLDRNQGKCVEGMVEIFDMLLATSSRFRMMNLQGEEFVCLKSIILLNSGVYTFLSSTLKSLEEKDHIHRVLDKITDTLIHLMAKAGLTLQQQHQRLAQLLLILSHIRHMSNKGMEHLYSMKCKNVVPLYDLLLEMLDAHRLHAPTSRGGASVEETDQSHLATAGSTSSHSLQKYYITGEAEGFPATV
In short: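 Agonist-mode confirmation run in the presence of 10.0nM (final) ICI-182,780 antagonist. The reporter was ERE-driven luciferase in VM7Luc4E2 cells, grown in charcoal-stripped serum. Cells were exposed to 15-concentration compound series for 22hr, then ONE-Glo luminescence was read.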

[12] = qHTS assay to identify small molecule agonists or antagonists of the thyroid stimulating hormone receptor (TSHR) signaling pathway - wild type cell line counter screen (AID 1259384; calls by dose curve)
In short: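 Wild-type HEK293 cells were plated 18 h at 37 C/5% CO2, pin-dosed with compound plus Ro20-1724 medium, held 30 min at room temperature, then given cAMP-d2 and anti-cAMP-cryptate; fluorescence was read after 1 h. Fifteen concentrations, triplicate.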

[13] = target: Thyrotropin receptor (Homo sapiens) (UniProt P16473); test: qHTS assay to identify small molecule antagonists of the thyroid stimulating hormone receptor (TSHR) signaling pathway (AID 1259385; calls by dose curve; further: nearly all actives have a fitted effect of over 20% in size)
Thyrotropin receptor (Homo sapiens), sequence (P16473 whole entry, looked up): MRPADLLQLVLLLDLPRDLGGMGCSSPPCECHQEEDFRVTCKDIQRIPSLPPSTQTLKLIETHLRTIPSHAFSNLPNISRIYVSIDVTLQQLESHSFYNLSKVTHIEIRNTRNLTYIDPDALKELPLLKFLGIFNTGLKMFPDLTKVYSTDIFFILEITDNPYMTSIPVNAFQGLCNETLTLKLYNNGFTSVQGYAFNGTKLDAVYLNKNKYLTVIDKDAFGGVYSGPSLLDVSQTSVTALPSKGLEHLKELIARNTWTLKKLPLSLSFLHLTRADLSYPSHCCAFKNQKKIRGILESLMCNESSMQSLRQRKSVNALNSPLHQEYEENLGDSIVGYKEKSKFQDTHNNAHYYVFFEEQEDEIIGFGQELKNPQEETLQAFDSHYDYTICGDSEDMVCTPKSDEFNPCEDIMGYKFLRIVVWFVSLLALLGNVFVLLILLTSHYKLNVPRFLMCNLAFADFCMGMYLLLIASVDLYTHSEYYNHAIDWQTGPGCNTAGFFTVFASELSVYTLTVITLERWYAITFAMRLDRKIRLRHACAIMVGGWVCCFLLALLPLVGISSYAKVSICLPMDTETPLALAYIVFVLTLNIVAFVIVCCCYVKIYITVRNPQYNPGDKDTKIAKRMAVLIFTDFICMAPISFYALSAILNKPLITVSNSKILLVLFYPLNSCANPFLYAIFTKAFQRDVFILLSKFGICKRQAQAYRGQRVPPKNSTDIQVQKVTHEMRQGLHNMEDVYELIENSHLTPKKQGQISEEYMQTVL
In short: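 TSHR-HEK293 cells were plated and held 18 h at 37C/5% CO2, then given compound plus Ro20-1724 and stimulated with TSH at 1.5 ng/mL final. After 30 min at room temperature, cAMP was detected with cAMP-d2/anti-cAMP-cryptate (1 h) by fluorescence.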

[14] = qHTS assay to identify small molecule agonists of the estrogen receptor alpha (ER-alpha) signaling pathway in the presence of an antagonist - cell viability counter screen (AID 1259386); further: series mostly up to about 92 µM; nearly all actives have a fitted effect of over 30% in size
In short: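 Compounds tested at 15 concentrations for 22 h at 37C alongside 10.0nM (final) ICI-182,780 antagonist, in VM7Luc4E2 cells grown in phenol red-free, charcoal-stripped medium. Viability read by CellTiter-Fluor fluorescence after 1 h reagent incubation.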

[15] = target: Progesterone receptor (Homo sapiens) (UniProt P06401); test: qHTS assay to identify small molecule agonists of the progesterone receptor (PR) signaling pathway (AID 1346784; calls by dose curve; further: nearly all actives have a fitted effect of over 30% in size)
Progesterone receptor (Homo sapiens), sequence (P06401 whole entry, looked up): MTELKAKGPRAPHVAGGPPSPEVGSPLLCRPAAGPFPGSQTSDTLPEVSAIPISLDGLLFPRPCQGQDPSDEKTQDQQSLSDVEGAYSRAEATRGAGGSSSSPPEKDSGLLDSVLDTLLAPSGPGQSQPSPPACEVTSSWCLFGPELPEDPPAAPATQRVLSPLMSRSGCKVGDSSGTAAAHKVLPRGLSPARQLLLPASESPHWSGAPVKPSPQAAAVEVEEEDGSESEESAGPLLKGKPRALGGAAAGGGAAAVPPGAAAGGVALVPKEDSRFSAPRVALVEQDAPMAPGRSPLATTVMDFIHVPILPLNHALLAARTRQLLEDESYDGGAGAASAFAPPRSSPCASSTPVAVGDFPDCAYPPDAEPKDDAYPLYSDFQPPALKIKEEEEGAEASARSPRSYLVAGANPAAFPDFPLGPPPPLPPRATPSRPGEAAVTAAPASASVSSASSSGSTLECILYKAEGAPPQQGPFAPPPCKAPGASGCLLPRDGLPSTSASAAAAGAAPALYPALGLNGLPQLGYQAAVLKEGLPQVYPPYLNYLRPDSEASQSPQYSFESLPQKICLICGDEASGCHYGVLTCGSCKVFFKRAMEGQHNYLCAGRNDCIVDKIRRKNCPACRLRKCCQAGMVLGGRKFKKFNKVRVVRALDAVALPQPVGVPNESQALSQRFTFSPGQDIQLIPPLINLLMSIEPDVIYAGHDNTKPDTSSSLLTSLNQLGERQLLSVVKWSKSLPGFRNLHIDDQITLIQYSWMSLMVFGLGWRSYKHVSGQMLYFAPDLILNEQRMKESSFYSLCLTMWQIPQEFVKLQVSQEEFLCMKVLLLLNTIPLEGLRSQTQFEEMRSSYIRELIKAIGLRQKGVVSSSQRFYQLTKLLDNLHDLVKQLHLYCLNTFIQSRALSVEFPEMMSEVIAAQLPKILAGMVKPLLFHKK
In short: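 PR-UAS-bla HEK 293T cells (beta-lactamase reporter under UAS) in 2% charcoal-stripped FBS, dosed with 23 nL compound after 6 hr, incubated 16hr at 37C. LiveBLAzer B/G FRET substrate added, fluorescence read after 2 hours.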

[16] = target: Progesterone receptor (Homo sapiens) (UniProt P06401); test: qHTS assay to identify small molecule antagonists of the progesterone receptor (PR) signaling pathway (AID 1346795; active means well fitted inhibition curve with a large enough effect in the signal ratio in the repeat runs, not every such curve was filed as active; the % refers to the signal ratio)
In short: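 PR-UAS-bla HEK293T cells with beta-lactamase reporter under UAS control, in 2% charcoal-stripped FBS, treated with compounds plus 1 nM promegestone (R5020, final) for 16 hr at 37C. Read-out: FRET beta-lactamase substrate fluorescence after 2 hr at room temperature.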

[17] = qHTS assay to identify small molecule agonists of the progesterone receptor (PR) signaling pathway - cell viability counter screen (AID 1346799; calls by dose curve; further: nearly all actives have a fitted effect of over 45% in size)
In short: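 Counter screen in the PR-UAS-bla HEK293T wells (2% charcoal-stripped FBS, 16 h compound exposure at 37 C) after the bla read. CellTiter-Glo added, 30 min at room temperature, luminescence read as cell viability.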

[18] = qHTS assay to identify small molecule antagonists of the TGF-beta/Smad signaling pathway - cell viability counter screen (AID 1346824); further: nearly all actives have a fitted effect of over 50% in size
In short: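 SBE-bla HEK 293T cells were plated overnight at 37 C, then given compounds in DMSO plus TGF-beta1 (added as 0.25 ng/mL solution) for 5 hr. After the bla read, CellTiter-Glo was added to the same wells and luminescence read after 30 min at room temperature.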

[19] = qHTS assay to identify small molecule antagonists of the estrogen receptor beta (ER-beta) signaling pathway - cell viability counter screen (AID 1259382); further: series mostly up to about 92 µM; nearly all actives have a fitted effect of over 55% in size
In short: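 Cytotoxicity was measured in the same wells by CellTiter-Glo luminescence after 30 min at room temperature. Cells were ER-beta-bla HEK293T in charcoal-stripped serum, given compound together with 1 nM E2 and incubated 16 h at 37C.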

[20] = qHTS assay to identify small molecule antagonists of the progesterone receptor (PR) signaling pathway - cell viability counter screen (AID 1346798); further: series mostly up to about 92 µM; nearly all actives have a fitted effect of over 50% in size
In short: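 PR-UAS-bla HEK293T cells, 3,000/well in 2% charcoal-stripped FBS medium, dosed with compounds plus R5020 agonist and incubated 16 h at 37C. Viability then measured in the same wells by CellTiter-Glo luminescence after 30 min at RT.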

Measured: Potency

NCCc1ccn[nH]1
not listed: [19] | [20]
inactive: all other assays above

Cn1c(=O)c2c(ncn2CC2OCCO2)n(C)c1=O
not listed: [11] | [12] | [13]
inactive: all other assays above

CC(C)COC(=O)COc1ccc(Cl)cc1Cl
not listed: [9] | [11]
inactive: all other assays above

NS(=O)(=O)c1cc2c(cc1Cl)NC(C(Cl)Cl)NS2(=O)=O (stereo not given)
not listed: [11] | [12]
inactive: all other assays above

O=C(c1ccc2c(c1)C(=O)OC2=O)c1ccc2c(c1)C(=O)OC2=O
not listed: [11] | [20]
inactive: all other assays above

Nc1ccc(C(=O)OCC(O)CO)cc1 (stereo not given)
not listed: [9] | [15] | [17] | [20]
inactive: all other assays above

COc1ccc(OC)c(NC(=O)CC(C)=O)c1
not listed: [11]
inactive: all other assays above

CC1(N)CCC(C(C)(C)N)CC1 (stereo not given)
not listed: [11] | [15] | [17] | [18]
inactive: all other assays above
